Screening data from PubChem BioAssay.
Shown are actives, neighbours in structure and some others; about 4.6% of the full set was active somewhere.
Vaccinia mCherry – qHTS for Stage-Specific Inhibitors of Vaccinia Orthopoxvirus: mCherry Reporter Primary qHTS | 310,000 compounds, 0.63% hits | AID 720579, 2013 | Potency, µM (doses to about 36.5 µM), for the others: at the highest dose activity change, negative = inhibition, actives largely listed as inhibitors | Vaccinia virus mCherry reporter infection, fluorescence; calls by dose curve; tested in A549 cells; note: nearly all actives have a fitted effect of over 35% in size
HCV inh – qHTS Assay for Inhibitors of Hepatitis C Virus (HCV) | Potency, µM (top dose mostly 41.8 µM), for inactives: at the highest dose activity change, negative = inhibition, actives largely listed as inhibitors | 340,000 compounds, 3.4% hits | AID 651820, 2012 | Huh7.5.1 HCVcc-Cre infection, luciferase reporter, 44 h; active = well fitted inhibition curve with a large enough effect; inconclusive = small, poorly fitted or top-dose-only effect, or another doubt; inactive = no such curve, though single readings can be large or run the other way
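Cells seeded at 1,000/well and cultured 4 h, then compounds added followed by HCVcc-Cre virus (~0.5 moi). After 44 h further culture, luciferase substrate was added, plates held 15 min at room temperature, and luminescence read for 15 sec.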
Marburg entry inh – qHTS for inhibitors of binding or entry into cells for Marburg Virus | Potency, µM (doses to about 37.8 µM), inactives show top-dose activity change, negative = inhibition, actives largely listed as inhibitors | Marburg virus pseudotyped entry inhibition, cell reporter | AID 540276, 2011 | 300,000 compounds, 1.8% hits; calls by dose curve; tested in HEK293 cells
Lassa entry inh – qHTS for Inhibitors of binding or entry into cells for Lassa Virus. 300,000 compounds, 1.2% hits. Potency, µM (titrated, usually from 37.9 µM), for the others: top-dose activity change, negative = inhibition, actives largely listed as inhibitors. Lassa virus pseudotype entry inhibition, cell reporter; calls by dose curve; tested in HEK293 cells; note: nearly all actives have a fitted effect of over 50% in size
Vaccinia Venus – qHTS for Stage-Specific Inhibitors of Vaccinia Orthopoxvirus: Venus Reporter Primary qHTS; 330,000 compounds, 0.46% hits; AID 720580, 2013; Vaccinia virus Venus reporter expression, fluorescence; Potency, µM (doses to about 36.5 µM), without a hit: top-dose activity change, negative = inhibition, usual class: inhibitors; calls by dose curve; tested in A549 cells; note: nearly all actives have a fitted effect of over 30% in size
* marks the source's active call; other numbers are inactive results; i = inactive; ? = inconclusive; / = not tested or not shown; [ ] = dose if it differs, or a comment. % is set by controls: 0 for no effect and ±100 for the full control effect; potency is the fitted concentration of half-maximal effect.

SMILES	Vaccinia mCherry	HCV inh	Marburg entry inh	Lassa entry inh	Vaccinia Venus
CCOCCCNC(=S)N1CCN(c2nc(-c3ccccc3)cs2)CC1	/	10µM*	/	/	/
CC1(c2cccc(Br)c2)NC(=O)N(CC(=O)N2CCc3ccccc32)C1=O (centres undefined)	-23%	10µM*	?	-19%	-24%
O=C(NCCOc1nc(N2CCCCC2)nc(N2CCOCC2)n1)Nc1ccccc1	-13%	8.9µM*	-4%	-15%	-14%
CCC(CC)C(=O)c1c[nH]c(C(=O)NCc2cccs2)c1	i	-29%	-13%[46.1 µM]	2.5µM*	-7%
COCCN1C(=O)C2=C(C1=O)C1N(C)c3ccccc3[C@@]13C[C@@H](CO)N(C(=O)c1ccc(Br)cc1)C3=N2 (some centres undefined)	/	/	-7%[14.2 µM]	?	/
CN1CCN(c2ccc(S(C)(=O)=O)cc2[N+](=O)[O-])CC1	-11%	35%	?	5%	5%
Cc1nn(-c2nnc(NC3CCCCC3)nn2)c(C)c1Br	-22%	-2%	3.5µM*	?	-19%
CCc1nn2c(=O)cc(COC(=O)c3cccc(NC(=O)COc4ccccc4F)c3)nc2s1	-20%	/	/	?	-20%
CCc1ccn2cc(-c3cc(-c4ccccc4)no3)nc2c1	/	10µM*	/	/	/
CC(C)N(C(=O)N1CCN(c2ccnc3cc(Cl)ccc23)CC1)C(C)C	-1%	?	?	11µM*	-9%
COc1ccc(S(=O)(=O)N(C)C)cc1NC(=O)CN1CCN(C(=O)C2CC2)CC1	/	10µM*	/	/	/
Cc1cc(C)c(S(=O)(=O)Nc2ccc3c(c2)CCC3)c(C)c1	i	11µM*	7.3µM*	?	-16%
COc1ccc(-n2cc(CNC3CCN(C)CC3)c(-c3cccc(F)c3)n2)cc1	?	11µM*	3.2µM*	11µM*	?
COc1cc(=O)n2c(c1C(=O)NC(C)c1ccco1)CCN(C(=O)c1cccc(C)c1C)CC2 (centres undefined)	-12%	/	/	/	-8%
COc1ccc2ccccc2c1CNC(C)c1ccccc1 (centres undefined)	/	5.6µM*	/	/	/
O=C(O)CCC(=O)N1CCc2c([nH]c3ccccc23)C1C(F)(F)F (centres undefined)	-10%	8%	-5%[46.1 µM]	7%[46.1 µM]	-10%
O=C(CSc1nc2ccccc2s1)N/N=C/c1ccc(C(=O)O)cc1	-1%	18%	/	/	-7%
Cc1cccc(CCNC(=O)c2ccc3c(c2)N(Cc2ccccc2F)C(=O)c2ccccc2S3)c1	i	/	/	-8%[46.1 µM]	-14%
COc1ccccc1N1CCN(C(=O)c2ccc(Cl)c(S(=O)(=O)NCc3ccco3)c2)CC1	?	8.9µM*	?	?	?
O=Cc1ccc(-c2cccs2)s1	-26%	0%	?	10µM*	?
O=C(Nc1ccccc1N1CCOCC1)c1cnccn1	-14%	-28%	8%	/	-8%
COC(=O)c1c(NC(=O)c2nc3nc(C)cc(C(F)F)n3n2)sc2c1CCC2	?	10µM*	-14%	-3%	-2%
O=C(CSc1cn(CCNC(=O)c2ccccc2F)c2ccccc12)Nc1ccc(F)cc1	-13%	/	?	-8%[46.1 µM]	-5%
Cn1c(N)c(C(=O)CSc2nn(-c3ccc(F)cc3)c(=S)s2)c(=O)n(C)c1=O	/	7.1µM*	/	/	/
CN(CC(=O)Nc1ccc(F)cc1F)S(=O)(=O)c1ccc(C(=O)N2CCOCC2)s1	3%	/	/	-1%[46.1 µM]	6%
SMILES	Vaccinia mCherry	HCV inh	Marburg entry inh	Lassa entry inh	Vaccinia Venus
CCOC(=O)N=Nc1c2ccccc2c2nc3no[nH]c3nc12	0.5µM*	0.56µM*	?	?	0.5µM*
CCCCCCn1c(=O)n2n(c1=O)C[C@]1(OC(=O)NCC3CCCCC3)CN(S(=O)(=O)c3ccc(C)cc3)C[C@]1(O)C2	?	/	/	/	10µM*
O=C(Nc1ccc(Cl)c(Cl)c1)c1cccc(S(=O)(=O)NCc2cccnc2)c1	28µM*	14µM*	?	13µM*	?
CN(C)CCC(=O)N1C/C(=C/c2ccccc2)C(=O)/C(=C\c2ccccc2)C1	8.9µM*	?	?	?	11µM*
Cc1ccc2oc(=O)c3cc(C(=O)NCCCN4CCCCCC4)sc3c2c1	3%	?	?	4%[46.1 µM]	-6%
COc1ccc(C(=O)Nc2ccc(S(=O)(=O)N3CCCCC3C)cc2)c(OC)c1OC (centres undefined)	-14%	11µM*	?	?	-30%
CCC(c1nnnn1Cc1ccccc1)N(Cc1ccco1)Cc1cc2cc(OC)ccc2[nH]c1=O (centres undefined)	/	-72%	-21%	?	-17%
Cc1ccc(S(=O)(=O)CCSc2n[nH]c(=O)n2-c2ccccc2)cc1	2µM*	?	-5%	14%	2µM*
CCOC(=O)C1C=CN=C1C (centres undefined)	/	/	14%	/	/
COc1cc(CNC(C)C23CC4CC(CC(C4)C2)C3)ccc1OCC(=O)NC(C)(C)C (centres undefined)	?	?	6.3µM*	?	-23%
Cc1cccc(NS(=O)(=O)c2ccc3c(c2)n(C)c(=O)n3C)c1C	-22%	/	/	-28%[46.1 µM]	-22%
CCOC(=O)c1c(C)nc2sc3c(=O)n(-c4ccc(C(C)=O)cc4)nnc3c2c1-c1ccc(OC)cc1	-24%	8.9µM*	?	?	-7%
CCOC(=O)c1cc2c(=Cc3ccc(N(C)C)cc3)c3ccccc3n2[n+]1C	162%	?	?	11µM*	134%
Nc1cc(-c2cccc(F)c2)nn1S(=O)(=O)c1cccc2nsnc12	i	-3%	/	/	?
COc1ccc(CCNc2nc(-c3ccncc3)cs2)cc1OC	-19%	-23%	/	/	-8%
C/C(Cl)=C\Cn1c(O)c(N=NC(N)=S)c2cc(Br)ccc21	/	11µM*	/	/	/
Clc1ccc(Cl)c(OCCCCN2CCNCC2)c1	-7%	?	11µM*	?	-20%
OCCN1CCN(CC/C=C2/c3ccccc3Sc3ccc(Cl)cc32)CC1	-22%	11µM*	/	/	?
CCc1ccccc1NC(=O)CSc1nc2n[nH]c(C)c2c(=N)n1-c1ccc(OC)cc1	/	11µM*	?	-22%	?
CN1CC(O)C2=CC(=O)C(=O)C=C21 (centres undefined)	-2%	/	/	/	-10%
COc1ccc(O)c(/C=N/NC(=O)c2ccc(N3CCCC3=O)cc2)c1	2.8µM*	11µM*	?	?	?
COc1cc(OC)c(NC(=O)c2nn(-c3ccc(C)cc3)c(=O)c3c2c2ccccc2n3C)cc1Cl	8%	/	5%[46.1 µM]	8%[46.1 µM]	6%
O=C(NCCc1ccc(Cl)cc1)c1ccc(CSCc2cccc(Cl)c2)o1	-18%	/	/	-13%[46.1 µM]	-11%
Cc1nc(SCc2cc(=O)c3cccc(F)c3[nH]2)n[nH]1	1%	/	/	25%[46.1 µM]	-2%
COc1cc2c(cc1OC)CN(C(=O)CSc1nc3[nH]ncc3c(=O)n1-c1ccccc1)CC2	-1%	11µM*	-4%	/	-21%
CCn1cc(CN2CCC(C(=O)Nc3ccc(Oc4ccccc4F)cc3)CC2)c(C)n1	-30%	2.8µM*	?	-24%	-23%
COc1ccc(C2CC(=O)NC(NC(=O)c3ccc(Br)cc3)=N2)c(OC)c1OC (centres undefined)	i	/	/	11%[46.1 µM]	-8%
CCN(CC)CCCN1C(=O)C2=C(C1=O)C1N(C)c3ccccc3[C@@]13C[C@@H](CO)N(C(=O)CCC(=O)OC)C3=N2 (some centres undefined)	/	/	7%[14.2 µM]	?	/
CC(C)c1ccc(CNC(=O)CCc2ccccc2)cc1	-8%	12%	/	/	-3%
